Data reported in PubChem BioAssay AID894 (National Center for Advancing Translational Sciences (NCATS), 2007).
Out of some 150,000 compounds screened, about 6,500 (4.3%) were called active. Inconclusive results (about 12%) are left out. Calls follow the shape of the dose curve; as a rule, active = well fitted inhibition curve with a large enough effect (not every such curve was filed as active); inconclusive = small, poorly fitted or top-dose-only effect, or another doubt; inactive = no such curve, though single readings can be large or run the other way. For the sample, actives were picked, then their nearest neighbours and some compounds at random.

target: 15-hydroxyprostaglandin dehydrogenase [NAD(+)] (Homo sapiens) (UniProt P15428); assay: qHTS Assay for Inhibitors of HPGD (15-Hydroxyprostaglandin Dehydrogenase); conditions: purified HPGD, NADH fluorescence kinetic, PGE2 substrate; activity change, negative = inhibition: active compounds read low
Sequence (P15428 whole entry, looked up): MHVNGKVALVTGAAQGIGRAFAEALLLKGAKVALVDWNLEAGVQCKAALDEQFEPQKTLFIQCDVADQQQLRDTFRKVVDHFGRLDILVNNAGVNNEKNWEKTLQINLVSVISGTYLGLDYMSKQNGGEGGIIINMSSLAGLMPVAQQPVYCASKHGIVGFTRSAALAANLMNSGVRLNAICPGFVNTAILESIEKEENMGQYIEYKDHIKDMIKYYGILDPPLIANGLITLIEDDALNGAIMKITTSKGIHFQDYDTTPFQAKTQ
Outline: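 NADH formation kinetics: reaction with 30 uM PGE2 and 1 mM NAD+ (final), 20 nM enzyme, Tris-HCl pH 8 with Tween 20, after 15 min compound preincubation at room temperature. Fluorescence change, last versus first of five reads.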
% is scaled to controls: 0 for no effect and ±100 for the full control effect; potency is read from the fitted curve at half-maximal effect.

Activity change, negative = inhibition, inactive:
Cc1ccc(/C=N/NC(=O)CNC(=O)COc2ccccc2)o1 -5.29%
COc1ccc(C(=O)COC(=O)c2ccc3ccccc3n2)cc1 -15.3%
CCOc1ccccc1NC(=O)C1CCC(CNc2c(N3CCOCC3)c(=O)c2=O)CC1 (configuration not stated) -25.1%
COc1ccc2c(c1)O[C@@H](c1ccc3c(c1)OCO3)[C@H](OC(=O)NCc1ccco1)C2=O -11.6%
Cc1noc(/C=C/N(C)C)c1S(=O)(=O)N1CCCC(C(=O)NCc2ccco2)C1 (configuration not stated) -17.1%
CCN(CC)c1ccc(C(=O)N/N=C(\C)c2cccc(OC)c2)cc1 -8.48%
COc1ccc([N+](=O)[O-])cc1NC(=O)C(C)OC(=O)C1c2ccccc2Oc2ccccc21 (configuration not stated) -5.7%
Cc1cccc2cc(CN(C(=O)c3cccs3)c3ccccc3)c(=O)[nH]c12 -18.7%
Cc1ccccc1NC(=O)CSC1=NCCN1 -5.67%
CC1CN(C(=S)SCC(=O)c2ccccc2)CC(C)O1 (configuration not stated) -10.1%
COc1ccc(C2C(C#N)=C(/N=C/N3CCOCC3)OC3=C2C(=O)CC(C)(C)C3)cc1OC (configuration not stated) -16.4%
COC(=O)Cc1ccc(N(Cc2ccccc2F)S(=O)(=O)c2ccc(Br)cc2)cc1 -19.6%
C=CCOc1c(Br)cc(/C=N\n2nnnc2N)cc1OC -12.6%
O=C(Nc1ccn(Cc2ccc(F)cc2)n1)c1ccncc1 1.11%
FC(F)(F)c1cc(-c2ccco2)nc(N2CCOCC2)n1 -8.04%
Cc1ccccc1NC(=S)Nc1cccc([N+](=O)[O-])c1 -3.09%
COC(C(=O)NCc1ccccc1C)c1ccccc1 (configuration not stated) -8.94%
Fc1ccc2nc(N3CCCCC3)sc2c1 -12.2%
Cc1ccc2[nH]cc(CCCN3C(=O)c4ccccc4C3=O)c2c1 -4.52%
C/C(=C\c1ccccc1)C1NC(=O)c2c(sc3c2CCCC3)N1 (configuration not stated) -3.55%
Cc1ccc(Cl)cc1N1CCN(C(=O)c2cccc3c(=O)c(C)c(-c4ccccc4)oc23)CC1 0.844%
Cc1cc(NS(=O)(=O)c2ccccc2)no1 -11.9%
CCCCCCCC[C@@H](O)/C=C/C=C/C=C\[C@@H](O)CCCC(=O)O -0.184%
CCC(C)(C)C1CCC(=NNC(=O)c2ccc(Br)o2)CC1 (configuration not stated) -9.21%
Cc1ccc(C)c(NC(=S)NNC(=O)c2csc(C)c2)c1 -5.84%
O=C(c1ccccc1)c1ccc(OC(=O)N2CCCC2)cc1 -20%
CN(C)c1ccc(C(CNC(=O)c2ccc(F)cc2)c2c[nH]c3ccccc23)cc1 (configuration not stated) -5.43%
COCCNC(=O)COc1ccccc1C -18.6%
C[C@@]12CCC(=O)C=C1CC[C@H]1C2[C@@H](O)C[C@]2(C)[C@@H]1CC[C@@]2(O)C(=O)COC(=O)C1CCCC1 (some centres not stated) 2.72%
CCCCC/C=C\C/C=C\CCCCCCCCCC(N)=O -6.01%
CC(C)CCNC(=O)c1cccnc1Sc1ccccc1 -7.91%
N/C(=N\OC(=O)CC1CCCCC1)c1ccccc1 -21.9%
COc1cc2c(cc1OC)C(Nc1ccc(S(N)(=O)=O)cc1)=NC(C)(C)C2 -7.98%
CSc1nc2sc3c(c2c(=O)[nH]1)CCc1ccccc1-3 -7.61%
COc1cc(/C=C(/NC(=O)c2ccc(Cl)cc2Cl)C(=O)O)cc(OC)c1OC -5.89%
Nc1nc(CC(=O)CSc2ccc(Cl)cc2)nc(Nc2ccc(F)cc2)n1 -7.75%
Nc1nc(SCC(=O)NN(c2ccccc2)c2ccccc2)n[nH]1 -3.02%
O=C(c1cc(-c2ccc(O)cc2)on1)N1CCCc2ccccc21 -28%
COc1ccc(OC)c(-c2c(=O)n(OCc3ccccc3Br)c3ccccc3[n+]2[O-])c1 -7.2%
CCOc1cc(C(=O)OCC(=O)Nc2cccc(C)c2)ccc1OCC(=O)N1CCOCC1 -18.5%
COc1cccc(/C=N\NC(=O)C2=NNC(=O)C2C)c1O (configuration not stated) -11.9%
O=C(NCCc1ccccc1)c1ccc(NC2=NC3CS(=O)(=O)CC3S2)cc1 (configuration not stated) -15.7%
O=C1CC(c2cccc(Cl)c2)CC(O)=C1C=Nc1ccccc1 (configuration not stated) -9.88%
CC(CNC(=O)c1ccc(Br)o1)NC(=O)c1ccc(Br)o1 (configuration not stated) -8.51%
COc1ccc(C(C(=O)NC2CCCCC2)N(C(=O)CCl)c2ccccc2Cl)cc1 (configuration not stated) -4.95%
CN1CCC(=NNC(=O)c2ccc(N(Cc3ccc(Cl)cc3)S(C)(=O)=O)cc2)CC1 -8.83%
O=C(NNC(=S)NCc1ccccc1)c1ccc(OC(F)F)cc1 -6.63%
C/C=C(\C)C(=O)O[C@H]1CC(C)=C2C(=O)C=C(C)C2[C@@H]2OC(=O)[C@@](C)(OC(=O)C=C(C)C)C21 (some centres not stated) -7.62%
CCOc1cc(CNCc2ccccn2)ccc1OCC(=O)NC(C)(C)C -9.37%
Cc1ccc(Cl)cc1-c1ccc(/C=N/n2cnnc2)o1 -18.9%
COc1ccc(COC(=O)N/N=C(\C)CC(=O)Nc2ccc(Cl)cc2)cc1 -4.69%

Potency, active:
COc1cccc(/C=N/NC(=O)c2[nH]nc3c2CCc2ccccc2-3)c1O 35.5 µM
NC1=C([N+](=O)[O-])C(c2ccccc2)C2=C(CCCC2=O)O1 (configuration not stated) 20 µM
O=C(Nc1nc(-c2ccncc2)cs1)C1COc2ccccc2O1 (configuration not stated) 7.94 µM
O=C(NCc1ccco1)c1sc2cccc(F)c2c1Cl 3.98 µM
c1ccc(-c2nnc3n2NC(c2ccc4c(c2)OCO4)S3)cc1 (configuration not stated) 14.1 µM
c1ccc(CSc2nnc(-c3ccco3)c(-c3ccco3)n2)cc1 4.47 µM
O=C(NCc1ccc2c(c1)OCO2)C12CC3CC(CC(C3)C1)C2 31.6 µM
Cc1c(Br)cc(C(=O)N2CCCCCC2)c(C)c1C 14.1 µM
Cc1ccccc1N/N=C/c1ccc(N2CCOCC2)cc1 28.2 µM
O=c1[nH]n(-c2cccc(Cl)c2)c2ncccc12 6.31 µM
Cc1ccc(C(=O)N2CCCCCC2)cc1Br 5.01 µM
